Laboratory results published in the supplement of paper PMC6555819.

Key:
Experiment in all cases: PBM binding z-score (relative to random genomic background probes); higher = stronger binding; sequences stand for … in GC…GCGATTGACAGCGTAGAATGAAGG
[1] = tested on: PPARg:RXRa DBDmut IVT, anti-RXR (DBD mutation: RXRa K156A/R161A, NR concentration 270 nM, RXRa partner concentration 90 nM)
Outline: (§1)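 On custom Agilent 4×180K arrays, double-stranded probes with 34-nt variable regions carried direct-repeat seeds, single-nucleotide variants, half-site ablations or random human genomic background. Ligand-free nuclear receptor dimers were applied for 1 h, and binding was read with antibodies against each partner (one per run). Binding z-scores come from regression-normalized fluorescence, with the random background probes as reference.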

[2] = tested on: PPARg:RXRa IVT, anti-PPARg (NR concentration 270 nM, RXRa partner concentration 90 nM)
Outline: as §1

[3] = tested on: PPARg DBDmut:RXRa IVT, anti-PPARg (DBD mutation: PPARg1 K132A/R137A, NR concentration 270 nM, RXRa partner concentration 90 nM)
Outline: as §1

[4] = tested on: PPARg DBDmut IVT, anti-PPARg (DBD mutation: PPARg1 K132A/R137A, NR concentration 270 nM)
Outline: as §1

[5] = tested on: PPARg homodimer (NR concentration 180 nM)
Outline: as §1

[6] = tested on: PXR:RXRa (NR concentration 270 nM, RXRa partner concentration 90 nM)
Outline: as §1

[7] = tested on: PXR homodimer (NR concentration 270 nM)
Outline: as §1

[8] = tested on: RARa:RXR (NR concentration 270 nM, RXRa partner concentration 90 nM)
Outline: as §1

[9] = tested on: RARa homodimer (NR concentration 270 nM)
Outline: as §1

[10] = tested on: RARb:RXRa (NR concentration 270 nM, RXRa partner concentration 90 nM)
Outline: as §1

Sequence | PBM binding z-score [1] | PBM binding z-score [2] | PBM binding z-score [3] | PBM binding z-score [4] | PBM binding z-score [5] | PBM binding z-score [6] | PBM binding z-score [7] | PBM binding z-score [8] | PBM binding z-score [9] | PBM binding z-score [10]
TAGCCTAGGTCATTCAGGGGCCAGTATTGAAAGC | 1.67 | 2.66 | -0.277 | -0.0243 | 2.68 | 2.72 | -0.361 | 3.99 | -0.562 | 3.8
CGAACTAGGTCAAGGACAGTGATTCTCCGCACGC | 8.31 | 8.3 | 2.89 | 2.07 | 1.69 | 1.37 | -0.0135 | 2.28 | 0.11 | 4.21
TCGGACAGGTGAAGGTAACTCAGGTACGCAGTCG | 2.03 | 1.01 | -0.211 | -0.574 | 0.536 | 0.407 | 0.228 | 0.44 | 0.257 | 1.45
CCTTGCAGGCCAATCTGGGTCACTCAAGGCTTGA | 4.87 | 5.67 | 0.0467 | -0.339 | 0.973 | 1.02 | -0.543 | 1.59 | -0.229 | 1.53
CGTCCAAGGTCAGAGGTCAGTGAAGAGATGACGG | 2.44 | 4.65 | 0.388 | -0.499 | 3.51 | 5.72 | 1.13 | 7.11 | 0.938 | 5.55
TCATATAGGTAAATGTTAGGTGAAAGTCCGATCT | 4.12 | 2.63 | 1.47 | 1.82 | 1.66 | 0.918 | 0.8 | 1.63 | 1.9 | 0.728
ACACACAGGTGATGAAGGTAACTCAGGCTATCAT | 0.704 | 1.02 | 0.73 | 0.679 | 0.0611 | -0.0363 | 0.251 | 0.28 | 0.957 | 0.355
GCGACTGGGACATCAGCAGGTTACCATAACTTAA | 1.95 | 1.18 | -0.236 | -1.24 | -0.146 | -0.226 | -0.651 | -0.109 | -0.694 | 0.0627
CGAACTAGGTCATCCAGGACAGTGCATACATTGA | 8.26 | 8.19 | 1.89 | 1.6 | 1.98 | 2.11 | 1.49 | 2.35 | 0.873 | 3.91
ACTAGTTGGTCAGCTGAGGTCACCCACAATTCGG | 1.12 | 2.73 | 0.761 | 0.737 | 3.43 | 5.45 | 1.71 | 4.87 | 1.52 | 3.58
CGTCCAAGGGCAGAGAGGTCAGTGAATGCCGAGT | 0.812 | 1.16 | -1.66 | -1.28 | 1.16 | 3.43 | 6.33 | 2.56 | -0.0232 | 3.92
TCTTATAGGTAAAGGTGAAAGTCGAACGATATGA | 3.92 | 3.7 | 2 | 1.77 | 1.61 | 1.11 | 0.648 | 1.96 | 1.18 | 2.21
TCTAGTTGGTCAAAGGTCACATACTCGAAATGCG | 3.45 | 6.25 | 1.46 | 1.64 | 5.02 | 5.59 | 1.83 | 7.12 | 3.51 | 4.83
ATATGTACGTTAAGGGTCATTCAGGTTGGTTCGC | 0.825 | 3.15 | 3.4 | 3.29 | 2.8 | 5.22 | 2.21 | 4.96 | 1.35 | 3.21
TATACAGGGTCAAGGGCCAGAGTACGAATGTCGA | 2.4 | 4.69 | 2.98 | 1.83 | 3.27 | 3.99 | 0.571 | 4.97 | 1.16 | 4.61
CCTGCTAGGTTATGGTCAGCTAATCTACAGTATG | 1.28 | 0.468 | -0.113 | 0.438 | -0.1 | -0.197 | -0.354 | -0.233 | 0.0671 | 1
TCTCGGGGGACACGAAAGGTCAGAGCTCGACATC | 3.01 | 4.33 | 6.64 | 6.38 | 5.71 | 5.07 | 1.76 | 5.57 | 2.64 | 4.48
TAGCCTAGGTCATTTAGGGGCCAGTATAGAAAGC | 1.79 | 2.38 | 0.515 | -0.286 | 1.87 | 2.34 | -0.166 | 3.45 | -0.429 | 3.6
ATATGTAGGTTAGCTTGGGTCATTCAGACTAGGC | 6.6 | 5.97 | 1.34 | 1.95 | 1.5 | 2.77 | 0.807 | 2.26 | 0.877 | 1.89
CGTCCAAGGTCAAGTTCAGTGAAAGAGACTCGAA | 2.98 | 3.88 | 1.06 | -0.344 | 3.64 | 5.19 | 3.9 | 5.39 | 2.56 | 5.66
AGTCAAAGTTCACTAGGTAACGTAGGATTCAGCT | 2.76 | 4.99 | 0.535 | 0.509 | 2.04 | 3.89 | 2.85 | 2.82 | 0.778 | 4.83
AGAACGAGGGCAATGAGTTGAAAGCACGGGTGGC | 3.01 | 2.76 | 0.626 | -0.78 | 0.52 | 1.67 | 5.02 | 0.551 | -0.34 | 2.03
ATCTCTTGGTAAAGTTCAGTGAAAGATCGATAGA | 0.216 | 0.63 | 1.4 | 1.94 | 1.76 | 2.41 | 2.31 | 1.63 | 1.65 | 2.82
